Pf growth 48h: P. falciparum growth inhibition at 48 hours (one generation) | P. falciparum luciferase growth in erythrocytes, 48 h | Potency, µM (doses to about 28.7 µM), usual class: inhibitors | 310,000 tested, 5.9% active | AID 504832
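In quantitative HTS format, infected erythrocytes bearing luciferase-reporter parasites were treated for a single generation at 37 C. Luminescence after adding detection reagent served as the growth measure.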
HCMV inh: human cytomegalovirus inhibition | HFF cells, HCMV-luciferase reporter, 72 h; hits give low values | activity change, negative = inhibition, % at 57.5 µM | 410,000 tested, 4.5% active | AID 1259415; in the data active means activity change below about -60%; inconclusive means no clear call, values can overlap the other calls; inactive means above about -39%
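Luciferase read-out from HCMV-luciferase-infected HFFs (MOI 1 PFU/cell) 72 h post infection at 37C; compounds added after 16 h cell attachment; activity normalized between buffer-only basal and Salinomycin (10uM) inhibitor controls.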
Pf growth 96h: P. falciparum growth inhibition at 96 hours | P. falciparum luciferase reporter growth, 96 h | Potency, µM (highest dose often 28.7 µM), actives largely listed as inhibitors | 320,000 tested, 6.9% active | AID 504834
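96 h incubation, 37 C, 5% CO2, of luciferase-reporter P. falciparum-infected RBCs (2% hematocrit, 0.05% parasitemia final) with test compounds; endpoint luminescence.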
Sm TGR block: blocks Schistosoma mansoni thioredoxin glutathione reductase; Q962Y6; purified TGR, DTNB reduction, TNB absorbance 405 nm; Potency, µM (titrated, usually from 114 µM), hits mostly inhibitors; 360,000 tested, 3% active; further: nearly all actives have a fitted effect of over 60% in size
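TGR 20 nM + NADPH 100 uM (dispensed conc.), cpd preinc 15 min RT; start with NADPH (500 uM addition) then DTNB (15 mM addition). Kinetic TNB absorbance, 405 nm filter. Four-parameter Hill fit across titration.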
Giardia FBPA inh: blocks Giardia fructose-bisphosphate aldolase activity. A8B2U2. purified Giardia FBPA. Potency, µM (series often up to 59.6 µM), usual class: inhibitors. 290,000 tested, 0.71% active. AID 2451; further: nearly all actives have a fitted effect of over 55% in size
Target sequence (A8B2U2 whole entry, looked up): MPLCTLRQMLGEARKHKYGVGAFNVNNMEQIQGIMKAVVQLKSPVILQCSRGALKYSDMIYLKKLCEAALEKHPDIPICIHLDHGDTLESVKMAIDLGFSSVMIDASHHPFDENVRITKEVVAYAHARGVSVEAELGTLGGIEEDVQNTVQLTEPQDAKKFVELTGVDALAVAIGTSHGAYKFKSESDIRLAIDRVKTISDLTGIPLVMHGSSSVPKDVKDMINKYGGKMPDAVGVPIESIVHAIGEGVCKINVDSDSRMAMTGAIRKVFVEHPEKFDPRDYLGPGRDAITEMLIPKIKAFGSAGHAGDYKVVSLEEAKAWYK
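40 nM FBPA preincubated 10 min at RT with compound (up to 57.5 uM final), then substrate plus GAPDH/TPI/NAD/arsenate coupling and diaphorase/resazurin added. Fluorescence read after 20 min at RT, 525/598 nm.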
A number is an active result. A selection: hits, their analogues and other compounds. The true share with any hit is near 14%. Unless noted, the call rests on the fitted dose curve; in most records, active means well fitted curve in the direction sought with a large enough effect; inconclusive means small, poorly fitted or top-dose-only effect, or another doubt; inactive means no such curve, though single readings can be large; an effect the other way counts as inactive or inconclusive.

Results for CCOC(=O)C1=C(O)/C(=C/c2ccc(OCC(=O)O)c(OC)c2)SC1=Nc1ccc(OC)cc1 ?
Pf growth 48h: inconclusive; HCMV inh: inactive; Pf growth 96h: inconclusive; Sm TGR block: inactive; Giardia FBPA inh: inactive

Results for COc1ccc(S(=O)(=O)Cc2ccc(C(=O)N3CCCC3)o2)cc1 ?
HCMV inh: inactive; Pf growth 96h: inconclusive; Sm TGR block: 45µM; Giardia FBPA inh: inactive

How did CCOc1cc(CNCC(C)C)cc(Cl)c1OCc1ccccc1 do in these assays?
Pf growth 48h: 13µM; HCMV inh: inconclusive; Pf growth 96h: 5.2µM; Giardia FBPA inh: inactive

What do the screens show for `CCC(=O)[C@@]1(C)[C@H](C)C[C@@H]2[C@@H]3CCC4=CC(=O)C=C[C@@]4(C)[C@H]3[C@H](O)C[C@]21C`?
Pf growth 48h: 2.6µM; Pf growth 96h: 2.6µM; Giardia FBPA inh: inactive

What do the screens show for `COc1ccc(CNC(=O)CCS(=O)(=O)c2cc3c(cc2Cl)NC(=O)CO3)cc1`?
Pf growth 48h: inactive; HCMV inh: inactive; Pf growth 96h: inactive; Sm TGR block: inactive; Giardia FBPA inh: inactive

How did COC(=O)CCC(=O)c1oc2ccccc2c1NC(=O)CCCN1C(=O)c2ccccc2C1=O do in these assays?
Pf growth 48h: inactive; HCMV inh: inactive; Pf growth 96h: 9.3µM; Sm TGR block: inactive; Giardia FBPA inh: inactive

Results for O=[N+]([O-])c1ccc(/C=N/Nc2nc(N3CCCCCC3)nc(N3CCCCCC3)n2)o1 ?
Pf growth 48h: 5.22µM; HCMV inh: inactive; Pf growth 96h: inconclusive; Sm TGR block: inactive; Giardia FBPA inh: inactive

What do the screens show for `Nc1c(-c2nc(-c3cccs3)no2)nnn1-c1ccccc1Cl`?
HCMV inh: inactive; Sm TGR block: inactive

Results for CC1(c2nnnn2-c2ccc3c(c2)OCCO3)CCC(=O)N1C1CCN(Cc2ccccc2)CC1 (stereo not given) ?
HCMV inh: inactive

What do the screens show for `CCOC(=O)C1CCCN(CCC(=O)Nc2cc(C)ccc2C)C1` (stereo not given)?
Pf growth 48h: inactive; HCMV inh: inactive; Pf growth 96h: 6.57µM; Giardia FBPA inh: inactive

Results for N[C@@H](COC(c1cccc(F)c1)c1ccccc1OCc1ccccc1)C(=O)O (stereo not given in full) ?
Giardia FBPA inh: inactive

How did COCCCNC(=O)CSc1nc2c(sc3ccccc32)c(=O)n1CCc1ccccc1 do in these assays?
HCMV inh: inactive; Sm TGR block: inactive

Results for CCC[C@H]1[C@@H](NS(=O)(=O)c2ccccc2C)CC[C@@]23CCCN2C(=O)CCC[C@@H]13 ?
HCMV inh: inactive

How did CCn1c(O)c(N=NC(=O)c2ccc(CSc3nncn3C)cc2)c2ccccc21 do in these assays?
Pf growth 48h: 10.4µM; HCMV inh: inconclusive; Pf growth 96h: 11.7µM; Sm TGR block: inactive; Giardia FBPA inh: inactive

How did CCOC(=O)c1c(-c2ccc(C)o2)csc1NC(=O)CSc1nnnn1-c1ccccc1 do in these assays?
Pf growth 48h: inconclusive; HCMV inh: inactive; Sm TGR block: 5.6µM; Giardia FBPA inh: inactive

How did CC(=O)OC1C[C@]2(C)[C@@H](CC(O)C3[C@]4(C)CCC(O)C(C)[C@@H]4CC[C@]32C)/C1=C(/CCC=C(C)C)C(=O)O (stereo not given in full) do in these assays?
Giardia FBPA inh: inactive

Results for CC1CC1C(=O)Nc1nc(-c2cccs2)c(-c2cccs2)s1 (stereo not given) ?
Pf growth 48h: inactive; HCMV inh: inactive; Pf growth 96h: inactive; Sm TGR block: inactive; Giardia FBPA inh: inactive

Results for CC1CCC(NC(=O)Cn2cnc3sccc3c2=O)CC1 (stereo not given) ?
Pf growth 48h: inactive; HCMV inh: inactive; Pf growth 96h: inactive; Sm TGR block: inactive

How did c1ccc(C[n+]2csc3ccccc32)cc1 do in these assays?
Pf growth 48h: inactive; HCMV inh: inactive; Pf growth 96h: inactive; Sm TGR block: 4.5µM; Giardia FBPA inh: inactive

What do the screens show for `S=C(NCCc1ccccc1)Nc1cccc2cnccc12`?
Pf growth 48h: inactive; HCMV inh: -94.8; Pf growth 96h: inactive; Sm TGR block: inactive; Giardia FBPA inh: inconclusive

Results for CCN(CC)S(=O)(=O)c1ccc2oc(SCC3CN=C(c4ccc(OC)cc4)S3)nc2c1 (stereo not given) ?
Pf growth 48h: inconclusive; HCMV inh: -66.8; Pf growth 96h: inactive; Sm TGR block: inactive; Giardia FBPA inh: inactive

How did CCOc1ccc2nc(NC(=O)c3nc(SCc4ccccc4F)ncc3Cl)sc2c1 do in these assays?
HCMV inh: inactive; Sm TGR block: inactive

Results for O=C(N/C(=C/c1cn(-c2ccccc2)nc1-c1ccccc1)C(=O)N1CCOCC1)c1ccc(Cl)cc1Cl ?
Pf growth 48h: 6.57µM; HCMV inh: inactive; Pf growth 96h: inconclusive; Sm TGR block: inactive; Giardia FBPA inh: inactive

What do the screens show for `CC(=O)Nc1cccc(NC(=O)CSc2nnc(Cc3cccn3C)n2-c2ccc(C)cc2)c1`?
Pf growth 48h: inconclusive; HCMV inh: inactive; Pf growth 96h: 4.1µM; Sm TGR block: inconclusive; Giardia FBPA inh: inactive

How did COc1ccc([C@H]2C[C@H](O)[C@@H](n3cc(COC(=O)c4ccccc4)nn3)CN2CC2CCCCC2)cc1 do in these assays?
HCMV inh: -90

What do the screens show for `Cc1cccc(C(=O)Nc2nc(-c3nnn(-c4cc(C)ccc4C)c3C)ns2)c1`?
HCMV inh: -62.3; Sm TGR block: inactive

What do the screens show for `COCCC(=O)N1CCC(Oc2ccc(C(=O)N3CCCCC3CCO)cc2)CC1` (stereo not given)?
Pf growth 48h: inactive; HCMV inh: inactive; Pf growth 96h: 4.7µM; Sm TGR block: inactive; Giardia FBPA inh: inactive

What do the screens show for `CCc1ccc(-c2cc(C)no2)cc1S(=O)(=O)N1CCN(c2ccc(C(C)=O)cc2)CC1`?
Pf growth 48h: inconclusive; HCMV inh: inconclusive; Pf growth 96h: inactive; Sm TGR block: inactive

How did NS(=O)(=O)c1cccc(NC(=O)c2ccno2)c1 do in these assays?
Pf growth 48h: inactive; HCMV inh: inactive; Pf growth 96h: inactive; Sm TGR block: inactive; Giardia FBPA inh: inactive

What do the screens show for `CCCCCCN1C[C@H](n2cc(-c3ccc(F)cc3)nn2)[C@@H](O)C[C@@H]1c1ccccc1`?
HCMV inh: inactive

How did Cc1ccc(S(=O)(=O)Nc2c(C)cc(C)nc2Cl)cc1 do in these assays?
Pf growth 48h: inactive; HCMV inh: inactive; Pf growth 96h: 2.6µM; Sm TGR block: inactive; Giardia FBPA inh: inactive

What do the screens show for `O=C(c1cc(-c2ccco2)on1)N1CCN(C(c2ccccc2)c2ccccc2)CC1`?
Pf growth 48h: 12µM; HCMV inh: -104; Pf growth 96h: inactive; Sm TGR block: inactive; Giardia FBPA inh: inactive

How did Cc1cc(OCC(O)CN)ccc1Cl (stereo not given) do in these assays?
Pf growth 48h: inactive; HCMV inh: inactive; Pf growth 96h: 0.74µM; Sm TGR block: inactive; Giardia FBPA inh: inactive

Screening results deposited in PubChem by National Center for Advancing Translational Sciences (NCATS).
